Measured values published in PubChem BioAssay.
The source made the active and inactive calls. Unless noted, no rule for the calls is given here.

Legend:
[1] = tested on: Wnt5a (protein binding on small-molecule microarray); test: small molecules binding Wnt5a protein – biophysical, small-molecule microarray, 635/667 nm fluorescence, primary screen (AID 1142); details: 635 nm fluorescence, higher = more signal;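 also: fluorescence read at 667 nm with signal to noise per printed feature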
[2] = ATP-based viability of Huh7 replicon cells – cell-based, CellTiter-Glo luminescence, basal, 48 h, cytotoxicity control for HCV replication inhibitor project, primary screen (AID 1143); details: higher = more signal, called active from +8 up or from −8 down;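 also: Huh7 hepatoma cells carrying a hepatitis C replication reporter with no stimulus; test concentration not given here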
[3] = Pseudomonas biofilm growth suppression – PAO1 strain, BacTiter-Glo luminescence, LB-PBS, primary screen (AID 1144); details: P. aeruginosa PAO1 biofilm, 12 h, higher = more signal
[4] = basal CRE-LacZ reporter activity in PC12 – cell-based, unstimulated, primary screen (AID 1145); details: no forskolin, luminescence, 4.5 h, higher = more signal, called active from +8 up or from −8 down
[5] = forskolin-driven CRE-LacZ activity in PC12 – cell-based, CRE-LacZ reporter, forskolin-stimulated, primary screen (AID 1146); details: luminescence, 4.5 h, higher = more signal, called active from +8 up or from −8 down;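 also: PC12 cells with 6xCRE LacZ reporter stimulated by forskolin 10 µM; beta-galactosidase reporter signal reflecting CREB driven transcription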
[6] = molecular target: Streptavidin (Streptomyces avidinii) (UniProt P22629); test: compounds binding control protein streptavidin – biophysical, small-molecule microarray, 635/667 nm fluorescence, artefact control for SMM compound annotation, primary screen (AID 1147); details: higher = more signal;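 also: signal reflects streptavidin binding to arrayed compounds as a control protein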
Streptavidin (Streptomyces avidinii), sequence (P22629 whole entry, looked up): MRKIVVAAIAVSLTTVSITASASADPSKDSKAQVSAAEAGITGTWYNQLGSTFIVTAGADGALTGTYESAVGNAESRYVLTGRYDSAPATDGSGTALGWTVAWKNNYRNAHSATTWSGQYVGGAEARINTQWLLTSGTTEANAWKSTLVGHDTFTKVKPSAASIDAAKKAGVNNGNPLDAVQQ

[7] = probe aInhba binding on compound microarray – biochemical, small-molecule microarray, 635/667 nm fluorescence, primary screen (AID 1148); details: higher = more signal;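 also: score merges 667nm spot fluorescence with signal-to-noise for antibody binding to printed compounds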
Torsin-1A (Homo sapiens) [8] = molecular target: Torsin-1A (Homo sapiens) (UniProt O14656); test: TOR1A wild-type binding on microarray – cell lysate, small-molecule microarray, lysate, 635/667 nm, primary screen (AID 1149); details: COS7 hTOR1A-WT lysate, 635 nm fluorescence, higher = more signal
Torsin-1A (Homo sapiens), sequence (O14656 whole entry, looked up): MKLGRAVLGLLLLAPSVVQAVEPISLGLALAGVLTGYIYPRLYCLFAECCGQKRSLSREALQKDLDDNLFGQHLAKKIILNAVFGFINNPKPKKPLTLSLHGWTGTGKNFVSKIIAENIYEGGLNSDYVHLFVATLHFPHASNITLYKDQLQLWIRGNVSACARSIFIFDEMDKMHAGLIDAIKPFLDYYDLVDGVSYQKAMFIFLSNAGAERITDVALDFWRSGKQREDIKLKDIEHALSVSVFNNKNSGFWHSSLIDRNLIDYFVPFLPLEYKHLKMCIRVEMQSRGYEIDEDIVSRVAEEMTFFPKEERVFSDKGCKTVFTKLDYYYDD

Torsin-1A (Homo sapiens) [9] = molecular target: Torsin-1A (Homo sapiens) (UniProt O14656); test: torsin A mutant lysate binding on microarrays – cell lysate, small-molecule microarray, COS7 lysate, 635/667 nm fluorescence, primary screen (AID 1150); details: COS7 hTOR1A mutant lysate, 635 nm fluorescence, higher = more signal;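 also: score pools 667 nm emission and signal to noise measuring lysate protein binding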
[10] = tested on: Sonic hedgehog protein (Shh); test: Sonic hedgehog microarray binding compounds – biochemical, small-molecule microarray, 635/667 nm fluorescence, primary screen (AID 1151); details: 635 nm fluorescence, higher = more signal;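 also: Shh protein binding to compounds spotted on small-molecule microarray slides; score combines spot fluorescence intensity with signal-to-noise across triplicate slides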
[11] = optical density shifts of acrAB sulA E. coli – strain DRC41, OD650, 48 h, E. coli filamentation inducer project, primary screen (AID 1152); details: higher = more signal, called active from +8 up or from −8 down;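 also: E. coli MC1000 strain DRC41 lacking acrAB efflux pump and sulA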
[12] = probe aLefty1 binding on compound microarray – biochemical, small-molecule microarray, 635/667 nm fluorescence, primary screen (AID 1153); details: higher = more signal;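 also: score merges spot fluorescence with signal-to-noise ratio from the scanned slide images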
[13] = plasmodial surface anion channel blockers, osmotic lysis – cell-based, P. falciparum Indochina, OD700, 1 h, primary screen (AID 1154); details: P. falciparum Indochina infected RBC osmotic lysis, higher = more signal, called active from +8 up or from −8 down
[14] = plasmodial surface anion channel blockers, osmotic lysis – cell-based, P. falciparum Indochina, OD700, 2 h, primary screen (AID 1155);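 also: lysis reports solute entry through the parasite surface anion channel PSAC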; details: P. falciparum Indochina infected erythrocytes, higher = more signal, called active from +8 up or from −8 down
[15] = changes in parasitized red cell lysis, either direction – P. falciparum Indochina, OD700, 3 h, PSAC antagonist project, primary screen (AID 1156); details: P. falciparum-infected erythrocytes, osmotic lysis, higher = more signal, called active from +8 up or from −8 down
[16] = plasmodial surface anion channel blockers, osmotic lysis – cell-based, P. falciparum Indochina, OD700, 18 h, primary screen (AID 1157); details: P. falciparum Indochina infected erythrocytes, osmotic lysis OD700, 18 h; higher = more signal, called active from +8 up or from −8 down
[17] = S6 kinase pathway phospho-S6 level changes – cell-based, A549, cytoblot, luminescence, serum-stimulated, primary screen (AID 1158); details: 5 h, higher = more signal;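 also: serum-stimulated A549 lung adenocarcinoma cells; signal is phosphorylated S6 detected by cytoblot immunostaining with HRP secondary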
[18] = molecular target: NADPH oxidase 2 (Homo sapiens) (UniProt P04839); test: compounds shifting NOX2 Amplex Red fluorescence – cell-based, HEK293-NOX2, PMA-stimulated, NOX inhibitor project, primary screen (AID 1159); details: 45 min, higher = more signal, called active from +8 up or from −8 down; also: test concentration not given here
NADPH oxidase 2 (Homo sapiens), sequence (P04839 whole entry, looked up): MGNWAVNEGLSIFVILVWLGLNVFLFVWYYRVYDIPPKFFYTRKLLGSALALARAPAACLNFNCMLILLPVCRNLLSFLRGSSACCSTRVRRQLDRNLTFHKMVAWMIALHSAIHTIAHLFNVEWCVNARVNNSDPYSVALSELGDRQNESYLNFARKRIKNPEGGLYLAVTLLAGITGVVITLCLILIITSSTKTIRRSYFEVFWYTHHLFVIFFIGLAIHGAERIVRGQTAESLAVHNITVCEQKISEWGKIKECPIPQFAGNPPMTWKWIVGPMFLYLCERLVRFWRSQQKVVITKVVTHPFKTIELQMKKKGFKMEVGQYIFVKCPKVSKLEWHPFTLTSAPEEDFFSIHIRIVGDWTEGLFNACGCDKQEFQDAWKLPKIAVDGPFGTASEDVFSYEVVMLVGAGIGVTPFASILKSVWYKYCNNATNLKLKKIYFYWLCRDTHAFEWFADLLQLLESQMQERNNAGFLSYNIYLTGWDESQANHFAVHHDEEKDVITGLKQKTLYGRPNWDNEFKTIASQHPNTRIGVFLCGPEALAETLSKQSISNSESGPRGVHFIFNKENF

[19] = molecular target: NADPH oxidase 4 (Homo sapiens) (UniProt Q9NPH5); test: compounds shifting NOX4 Amplex Red fluorescence – cell-based, HEK293-NOX4, tetracycline-induced, NOX inhibitor project, primary screen (AID 1160); details: HEK293-NOX4, Amplex Red H2O2 fluorescence, 45 min; higher = more signal, called active from +8 up or from −8 down
NADPH oxidase 4 (Homo sapiens), sequence (Q9NPH5 whole entry, looked up): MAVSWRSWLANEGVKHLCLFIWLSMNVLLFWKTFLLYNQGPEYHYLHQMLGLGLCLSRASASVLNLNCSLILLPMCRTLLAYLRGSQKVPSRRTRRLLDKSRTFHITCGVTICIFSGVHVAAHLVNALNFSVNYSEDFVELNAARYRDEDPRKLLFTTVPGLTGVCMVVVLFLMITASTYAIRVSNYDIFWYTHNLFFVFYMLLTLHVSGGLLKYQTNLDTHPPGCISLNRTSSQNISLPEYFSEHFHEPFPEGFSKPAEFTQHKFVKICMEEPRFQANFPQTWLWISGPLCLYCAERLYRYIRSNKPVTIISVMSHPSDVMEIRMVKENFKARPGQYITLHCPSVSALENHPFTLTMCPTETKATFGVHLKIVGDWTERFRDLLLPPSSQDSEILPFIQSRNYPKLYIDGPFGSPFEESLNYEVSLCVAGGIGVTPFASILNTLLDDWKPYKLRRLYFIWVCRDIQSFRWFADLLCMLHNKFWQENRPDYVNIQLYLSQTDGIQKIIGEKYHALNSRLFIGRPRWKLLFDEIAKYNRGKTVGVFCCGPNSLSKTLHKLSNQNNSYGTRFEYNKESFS

[20] = molecular target: NADPH oxidase 5 (Homo sapiens) (UniProt Q96PH1); test: compounds shifting NOX5 Amplex Red fluorescence – cell-based, HEK293-NOX5, NOX inhibitor project, primary screen (AID 1161); details: HEK293-NOX5, ionomycin, 45 min, higher = more signal
NADPH oxidase 5 (Homo sapiens), sequence (Q96PH1 whole entry, looked up): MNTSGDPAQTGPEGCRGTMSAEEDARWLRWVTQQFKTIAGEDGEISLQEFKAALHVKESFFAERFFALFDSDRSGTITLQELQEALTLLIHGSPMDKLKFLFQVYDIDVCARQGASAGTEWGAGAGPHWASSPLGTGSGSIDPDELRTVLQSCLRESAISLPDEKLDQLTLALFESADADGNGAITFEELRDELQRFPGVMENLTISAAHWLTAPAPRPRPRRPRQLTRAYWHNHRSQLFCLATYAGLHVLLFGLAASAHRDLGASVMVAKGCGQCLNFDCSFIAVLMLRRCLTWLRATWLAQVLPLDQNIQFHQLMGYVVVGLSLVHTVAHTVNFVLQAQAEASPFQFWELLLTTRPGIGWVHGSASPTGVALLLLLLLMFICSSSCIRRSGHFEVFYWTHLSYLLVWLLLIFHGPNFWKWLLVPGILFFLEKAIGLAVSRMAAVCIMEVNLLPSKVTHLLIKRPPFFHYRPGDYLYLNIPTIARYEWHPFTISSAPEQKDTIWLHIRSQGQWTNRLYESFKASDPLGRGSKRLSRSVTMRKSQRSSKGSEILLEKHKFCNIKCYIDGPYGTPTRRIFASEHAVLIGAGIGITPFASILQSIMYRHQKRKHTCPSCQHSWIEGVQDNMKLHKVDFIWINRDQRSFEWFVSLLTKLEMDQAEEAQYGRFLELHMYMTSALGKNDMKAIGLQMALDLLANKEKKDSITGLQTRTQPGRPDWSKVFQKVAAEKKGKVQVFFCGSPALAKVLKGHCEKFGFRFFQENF

Compound | composite z-score [1] | z-score [2] | z-score [3] | z-score [4] | z-score [5] | composite z-score [6] | composite z-score [7] | composite z-score (Torsin-1A (Homo sapiens) [8]) | composite z-score (Torsin-1A (Homo sapiens) [9]) | composite z-score [10] | z-score [11] | composite z-score [12] | z-score [13] | z-score [14] | z-score [15] | z-score [16] | z-score [17] | z-score [18] | z-score [19] | z-score [20]
COCCOC(=O)N1C(=O)[C@@]2(c3cc(C#CC4=CCCCC4)ccc31)[C@H](C(=O)Nc1nc3ccccc3s1)[C@H]1C(=O)O[C@H](c3ccccc3)[C@H](c3ccccc3)N1[C@@H]2c1ccc(OCCO)cc1 | 0.575 | -1.49 (inactive) | -1.07 (inactive) | -0.258 (inactive) | -0.47 (inactive) | 0.986 | -0.0221 | 0.256 | 0.254 | 1.5 | -1.56 (inactive) | -0.333 | 2.63 (inactive) | 1.23 (inactive) | -0.218 (inactive) | 1.59 (inactive) | -0.145 | 1.01 (inactive) | 0.101 (inactive) | 0.468
CCCCCCC#C[Si](O[C@H](c1ccccc1)c1cn([C@H](CO)Cc2ccccc2)nn1)(C(C)C)C(C)C | -0.193 | -0.866 (inactive) | -0.235 (inactive) | -0.215 (inactive) | -0.0183 (inactive) | -0.463 | -0.128 | -1.01 | 0.211 | 0.537 | 2.03 (inactive) | -0.217 | 0.704 (inactive) | 0.268 (inactive) | -0.55 (inactive) | 0.602 (inactive) | 0.447 | -1.25 (inactive) | -0.227 (inactive) | -2.2
C[N+](C)(C)CCCCNC(=O)[C@H]1C[C@H]2C(=O)N[C@@H](Cc3ccccc3)C(=O)N2[C@H]1c1ccc(O)cc1 | 0.134 | 0.0641 (inactive) | 0.0228 (inactive) | 0.143 (inactive) | 0.465 (inactive) | -0.455 | 0.106 | 0.81 | 0.513 | 2.04 | 0.274 (inactive) | -0.142 | 0.891 (inactive) | 0.0222 (inactive) | -0.271 (inactive) | 0.228 (inactive) | 0.149 | -2.12 (inactive) | -1.27 (inactive) | -2.42
O=C(NCc1ccccc1)[C@@H]1c2ccccc2C(=O)N(CC23CC4CC(CC(C4)C2)C3)[C@H]1c1ccc(CO)cc1 | 0.237 | -2 (inactive) | 0.196 (inactive) | -0.439 (inactive) | 0.707 (inactive) | 0.467 | -0.377 | 0.239 | 0.654 | 1.83 | -1.09 (inactive) | -0.538 | 3.76 (inactive) | 0.295 (inactive) | 1.76 (inactive) | 0.134 (inactive) | -0.366 | -2.38 (inactive) | 0.191 (inactive) | -1.55
CC(C)N1C(=O)[C@@]2(Cc3ccccc31)c1ccccc1C(=O)N(C1CCCCC1)[C@H]2c1ccc(CO)cc1 | 0.0034 | -0.8 (inactive) | -0.868 (inactive) | -0.141 (inactive) | 0.815 (inactive) | -0.169 | -0.0987 | -0.245 | 0.333 | 1.99 | 0.04 (inactive) | -0.101 | 0.206 (inactive) | 0.195 (inactive) | 0.516 (inactive) | 0.378 (inactive) | 0.0252 | 0.111 (inactive) | 0.217 (inactive) | -0.638
CN(C)CCCNC(=O)[C@@]1(c2ccc([N+](=O)[O-])cc2)CC(=O)N(C2CCCCC2)[C@@H]1c1ccc(CO)cc1I | -0.107 | -5.87 (inactive) | 0.262 (inactive) | 0.378 (inactive) | 0.519 (inactive) | 0.71 | -0.016 | 0.343 | 0.306 | 0.279 | -2.09 (inactive) | 0.0824 | 14.8 (active) | 1.44 (inactive) | -2.81 (inactive) | 0.037 (inactive) | -1.78 | -8.16 (active) | -2.52 (inactive) | 0.205
O=C1O[C@H](c2ccccc2)[C@H](c2ccccc2)N2[C@H]1[C@@H](C(=O)O)[C@]1(C(=O)Nc3ccc(C#CC4=CCCCC4)cc31)[C@H]2c1ccccc1OCCO | 1.02 | -4.67 (inactive) | -0.177 (inactive) | 17.1 (active) | 26.1 (active) | 1.97 | 0.17 | 0.849 | 0.516 | 0.892 | -0.611 (inactive) | 1.44 | -1.84 (inactive) | -1.36 (inactive) | -14.6 (active) | -1.92 (inactive) | 0.296 | 2.51 (inactive) | -1.94 (inactive) | -1.08
O=C(NCc1ccc(F)cc1)[C@H]1C[C@H]2C(=O)N[C@@H](Cc3ccccc3)C(=O)N2[C@H]1c1ccc(O)cc1 | -0.0011 | -0.411 (inactive) | 0.506 (inactive) | -0.801 (inactive) | -0.887 (inactive) | -0.507 | -0.206 | 1.08 | 1.37 | 1.1 | 0.132 (inactive) | -0.0601 | 2.64 (inactive) | 0.591 (inactive) | -1.55 (inactive) | 0.498 (inactive) | -0.0688 | 0.171 (inactive) | 0.301 (inactive) | 0.965
COCC(=C=CC[C@@H](O)c1ccccc1OCCO)C[C@@H](O)c1cc(Cl)cc(Cl)c1O | 0.539 | -1.54 (inactive) | 0.112 (inactive) | 15.6 (active) | 0.789 (inactive) | 0.394 | -0.0112 | 1.66 | 1.04 | 2.07 | -0.397 (inactive) | 0.086 | 20.5 (active) | 4.9 (inactive) | 0.392 (inactive) | 0.945 (inactive) | 0.35 | -0.19 (inactive) | -0.894 (inactive) | -2.07
